From PubChem BioAssay (EPA / NIEHS) come the findings set out here.

Structures are written as SMILES. Where “and” joins values, the source holds several entries; their conditions need not be identical. Equal entries are not always repeated. Some compounds were tested as several samples or in several runs, with calls that do not always agree. Calls of active or inactive are those of the source. How the source made its calls: active means hit-call score of the fitted dose curve at least 0.9, where 1 is the maximum; inactive means score below 0.9.

Read-out in one assay: CD69, CD69 (gene 969)
The experiment in a line: BSK_IMphg_CD69: BioMAP Diversity Plus: IMphg Assay for CD69 Biomarker Activity (AID 2284257). As to conditions: primary human endothelial cells with macrophages. Put shortly:
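Readout is ELISA for CD69 in primary human venular endothelial cell/macrophage co-culture, taken at 24 h post-dosing. SRB staining of parallel cultures gauged overt cytotoxicity; signal increase versus DMSO defined activity.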
As to `NC(=O)C(F)(F)C(F)(F)C(F)(F)C(F)(F)F`, the outcome was inactive.

For `C=C(C)C(=O)OCC(F)(F)C(F)(F)C(F)(F)F`, the outcome was inactive. With `C=CC(F)(F)C(F)(F)C(F)(F)C(F)(F)C(F)(F)C(F)(F)C(F)(F)C(F)(F)F`, the result was inactive. Still for that read-out and setting: in the case of `O=S(=O)(OCCOC(F)(F)F)C(F)(F)F` it was “inactive”.

Take `O=C(O)C(F)(F)C(F)(F)C(F)(F)F`: the result was inactive.

In the case of `OCC(F)(F)C(F)(F)C(F)(F)C(F)F`, the outcome was inactive. On the same count and under the same terms, in the case of `CC(C)(C)C(=O)CC(=O)C(F)(F)C(F)(F)C(F)(F)F` it was “inactive”; in that of `FC(F)(F)C(F)(F)C(F)(F)C(F)(F)CCI`, “inactive”; in that of `O=C(O)C(F)(F)C(F)(F)C(F)(F)C(F)(F)C(F)(F)C(F)(F)C(F)(F)C(F)(F)C(F)(F)C(F)(F)C(F)(F)C(F)(F)F`, “inactive”. The same measure, in the same setting: in the case of `C=CC(=O)OCC(F)(F)C(F)(F)C(F)(F)C(F)(F)C(F)(F)C(F)(F)C(F)(F)F` it was “inactive”; in that of `O=C(O)C(F)(F)C(F)(F)C(F)F`, “inactive”; in that of `FC(F)(F)C(F)(F)C(F)(F)C(F)(F)C(F)(F)C(F)(F)CC1CO1` (configuration not stated), “inactive”. Still for that read-out and setting: next, `OCC(F)(F)C(F)(F)C(F)(F)F`: “inactive”; `FC(F)(Br)C(F)(F)C(F)(F)C(F)(F)C(F)(F)C(F)(F)Br`: “inactive”. For `O=C(O)C(F)(OC(F)(F)C(F)(OC(F)(F)C(F)(OC(F)(F)C(F)(F)C(F)(F)F)C(F)(F)F)C(F)(F)F)C(F)(F)F` (configuration not stated), the outcome was inactive. On the same count and under the same terms, next, `OCC(F)(F)C(F)(F)C(F)(F)C(F)(F)C(F)(F)C(F)(F)F`: “inactive”; `C=CC(F)(F)C(F)(F)C(F)(F)C(F)(F)C(F)(F)C(F)(F)C(F)(F)C(F)(F)C=C`: “inactive”.

Read-out in another assay: Eotaxin 3, CCL26 (gene 10344)
Kind of assay: BSK_BF4T_Eotaxin3: BioMAP Diversity Plus: BF4T Assay for Eotaxin 3 Biomarker Activity (AID 2284258). As to conditions: primary human bronchial epithelial cells with fibroblasts. Put shortly:
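ELISA measurement of Eotaxin-3 after 24 h chemical exposure in a bronchial epithelial/dermal fibroblast co-culture, with DMSO as baseline. Parallel SRB staining (0.1% SRB after 10% TCA fixation, 560 nm) flagged overt cytotoxicity.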
Consider `NC(=O)C(F)(F)C(F)(F)C(F)(F)C(F)(F)F`, for which the result was inactive. The same measure, in the same setting: next, `C=C(C)C(=O)OCC(F)(F)C(F)(F)C(F)(F)F`: “inactive”.

`C=CC(F)(F)C(F)(F)C(F)(F)C(F)(F)C(F)(F)C(F)(F)C(F)(F)C(F)(F)F`: the outcome was inactive. As a reminder, the AC50 is the concentration at which the activity in the assay is half-maximal. For `C=CC(=O)OCC(F)(F)C(F)(F)C(F)(F)C(F)(F)COC(=O)C=C`, the AC50 was 21.9 µM (active) and 30 µM (active).

`C=C(C)C(=O)OCCC(F)(F)C(F)(F)C(F)(F)C(F)(F)C(F)(C(F)(F)F)C(F)(F)F`: the outcome was inactive.

For `O=S(=O)(OCCOC(F)(F)F)C(F)(F)F`, the outcome was inactive.

As for `O=C(O)C(F)(OC(F)(F)C(F)(OC(F)(F)C(F)(F)C(F)(F)F)C(F)(F)F)C(F)(F)F` (configuration not stated), the outcome was inactive. On the same count and under the same terms, next, `O=C(O)C(F)(F)C(F)(F)F`: “inactive”; `O=C(O)C(F)(F)C(F)(F)C(F)(F)F`: “inactive”.

Take `OCC(F)(F)C(F)(F)C(F)(F)C(F)F`: the outcome was inactive. As for `O=C(Cl)C(F)(F)C(F)(F)C(F)(F)C(F)(F)C(F)(F)C(F)(F)C(F)(F)C(F)(F)F`, the AC50 was 41.7 µM (active) and 39.5 µM (active) and 45.8 µM (active).

Regarding `OCCCC(F)(F)C(F)(F)C(F)(F)C(F)(F)C(F)(F)C(F)(F)C(F)(F)F`, the AC50 was 52.3 µM (active) and the result was inactive. Turning to `CC(C)(C)C(=O)CC(=O)C(F)(F)C(F)(F)C(F)(F)F`, the outcome was inactive. With `FC(F)(I)C(F)(F)C(F)(F)C(F)(F)I`, the AC50 is 57.1 µM (active) and 50.6 µM (active); the outcome was inactive. Regarding `O=S(=O)(O)C(F)(F)C(F)(F)C(F)(F)C(F)(F)C(F)(F)C(F)(F)C(F)(F)F`, the result was inactive. Still for that read-out and setting: next, `FC(F)(F)C(F)(F)C(F)(F)C(F)(F)CCI`: “inactive”; `O=C(O)C(F)(F)C(F)(F)C(F)(F)C(F)(F)C(F)(F)C(F)(F)C(F)(F)C(F)(F)C(F)(F)C(F)(F)C(F)(F)C(F)(F)F`: “inactive”; `C=CC(=O)OCC(F)(F)C(F)(F)C(F)(F)C(F)(F)C(F)(F)C(F)(F)C(F)(F)F`: “inactive”.

For `FC(F)(F)C(F)(F)C(F)(F)C(F)(F)C(F)(F)C(F)(F)C(F)(F)I`, the outcome was inactive.

Turning to `O=C(O)C=C(C(F)(F)F)C(F)(F)F`, the AC50 was 10.8 µM (active) and the outcome was inactive. As for `O=C(O)C(F)(F)C(F)(F)C(F)F`, the outcome was inactive. On the same count and under the same terms, in the case of `Cc1ccc(S(=O)(=O)OCC(F)(F)C(F)(F)C(F)(F)C(F)(F)C(F)(F)C(F)F)cc1` it was “inactive”; in that of `FC(F)(F)C(F)(F)C(F)(F)C(F)(F)C(F)(F)C(F)(F)CC1CO1` (configuration not stated), “inactive”; in that of `FC(F)(F)C(F)(F)C(F)(F)C(F)(F)C(F)(F)C(F)(F)CCS`, “inactive”. As for `O=C(O)C(F)(F)C(F)(F)C(F)(F)C(F)(F)C(F)(F)C(F)(F)C(F)(F)C(F)(F)Cl`, the AC50 is 8.26 µM (active) and 1.05 µM (active). With `OCC(F)(F)C(F)(F)C(F)(F)F`, the outcome was inactive. Take `O=C(O)C(F)(F)C(F)(F)C(F)(F)C(F)(F)C(F)(F)C(F)(F)C(F)(F)C(F)(F)C(F)(F)C(F)F`: the AC50 is 5.95 µM (active) and the outcome was inactive.

In the case of `FC(F)(Br)C(F)(F)C(F)(F)C(F)(F)C(F)(F)C(F)(F)Br`, the result was inactive. For the compound `O=C(O)C(F)(OC(F)(F)C(F)(OC(F)(F)C(F)(OC(F)(F)C(F)(F)C(F)(F)F)C(F)(F)F)C(F)(F)F)C(F)(F)F` (configuration not stated), the outcome was inactive. The same measure, in the same setting: in the case of `OCC(F)(F)C(F)(F)C(F)(F)C(F)(F)C(F)(F)C(F)(F)F` it was “inactive”.

Take `FC(F)(F)C(F)(F)C(F)(F)C(F)(F)C(F)(F)CCI`: the AC50 was 38.6 µM (active) and the outcome was inactive. Turning to `FC(F)(F)C(F)(F)C(F)(F)C(F)(F)C(F)(F)C(F)(F)C(F)(F)Br`, the result was inactive. For the compound `N=C(N)C(F)(F)C(F)(F)C(F)(F)C(F)(F)C(F)(F)C(F)(F)C(F)(F)F`, the AC50 is 38.9 µM (active) and the result was inactive. Take `C=CC(F)(F)C(F)(F)C(F)(F)C(F)(F)C(F)(F)C(F)(F)C(F)(F)C(F)(F)C=C`: the result was inactive.
